Assay results published in PubChem BioAssay (Tox21).
“And” between values parts separate entries of the source, which are not always exact repeats. Identical values can stand only once. Results filed as inconclusive are left out. Entries that show only a call come without a potency. Where a structure was tested more than once in an assay, its records may differ in their call. The source made the active and inactive calls. The call rests on the fitted dose curve; in most records, active means well fitted cell-killing curve with a large enough effect in the repeat runs; inconclusive means weak or mixed curves, or effect the other way; inactive means flat fitted curve, though single readings scatter.

experiment: qHTS RealTime-Glo MT Cell Viability Assay in HEK293 cells - 16 hour (AID 1224872); settings: RealTime-Glo luminescence; series mostly up to 76.8 µM; further: nearly all actives have a fitted effect of over 50% in size
Excerpt: National Center for Advancing Translational Sciences [NCATS]
NIH Chemical Genomics Center [NCGC]
U.S. Environmental Protection Agency [EPA]
National Institutes of Environmental Health Sciences [NIEHS]
National Toxicology Program [NTP]
U.S. Food and Drug Administration [FDA]
Measure of cell viability is critical in the cell-base assay. Analysis of cell viability is necessary for the characterization of cell responses to cytotoxic drugs and environmental stress. A RealTime-Glo MT Cell Viability Assay to monitor cell viability in real time of continues cell culture during 40 hours of compound treatment was used to screen Tox21 10K library compounds in Hek293 cells. The RealTime-Glo MT Cell Viability Assay is a nonlytic, homogeneous, bioluminescent method to measure cell viability in real time using a simple, plate-based method. The assay involves adding NanoLuc luciferase and a cell-permeant prosubstrate to cells in culture. Viable cells reduce the proprietary prosubstrate to generate a substrate for NanoLuc luciferase. This substrate diffuses from cells into the surrounding culture medium, where it is rapidly used by the NanoLuc Enzyme to produce a luminescent signal. The signal correlates with the number of viable cells, making the assay well suited for cytotoxicity studies.
Tox21 Assay Protocol Summary:
The mixture of Hek293 cell suspension and reagents were dispensed at 600cells/6 ul/well in 1536-well tissue culture treated black solid bottom plates using a Multidrop dispenser. After the assay plates were incubated at a 37 C/5% CO2 incubator for 5 hours, 23 nL of compounds dissolved in DMSO, positive and negative controls was transferred to the assay plate by a pintool work station. The plates were incubated at 37 C for 40 hours. The luminescence intensity were measured at 0h, 8h, 16h, 24h, 32h and 40h time points using ViewLux plate reader during compound treatment.
Potency means the concentration at half of the fitted maximal effect.

Q: With `COc1nc(C)nc(Cl)c1NC1=NCCN1` as the molecule, how does the Potency read?
A: inactive

Q: With `NCCO` as the molecule, how does the Potency read?
A: inactive

Q: With `C=C(C)C1CC=C(C)C(OC(C)=O)C1` (stereo not given) as the molecule, how does the Potency read?
A: inactive

Q: For `CCOc1ccc2c(c1)C(C)=CC(C)(C)N2`, which Potency is on record?
A: inactive

Q: For `BrC1CCC(Br)C(Br)CCC(Br)C(Br)CCC1Br` (stereo not given), which Potency is on record?
A: inactive

Q: For `CC1=C(C=O)C(C)(C)CC=C1`, which Potency is on record?
A: inactive

Q: With `Cc1ccnc2c1NC(=O)c1cccnc1N2C1CC1` as the molecule, how does the Potency read?
A: inactive

Q: Which Potency does the source give for `NC12CC3CC(CC(C3)C1)C2` here?
A: inactive

Q: With `O=C1Nc2ccccc2C1(c1ccc(O)cc1)c1ccc(O)cc1` as the molecule, how does the Potency read?
A: inactive

Q: For `Oc1c(Cl)cc(Cl)cc1Sc1cc(Cl)cc(Cl)c1O`, which Potency is on record?
A: inactive

Q: For `O=c1n(CC2CO2)c(=O)n(CC2CO2)c(=O)n1CC1CO1` (stereo not given), which Potency is on record?
A: inactive

Q: With `CC(N)=O` as the molecule, how does the Potency read?
A: inactive

Q: Which Potency does the source give for `CCC(=O)/C=C/C1C(C)=CCCC1(C)C` (stereo not given) here?
A: inactive

Q: For `Nc1ccc2cc3ccccc3cc2c1`, which Potency is on record?
A: inactive

Q: For `COC(=O)/C=C/c1ccccc1`, which Potency is on record?
A: inactive

Q: For `CC(=O)OCC1=C(C(=O)O)N2C(=O)[C@@H](NC(=O)Cc3cccs3)[C@H]2SC1`, which Potency is on record?
A: inactive

Q: With `O=C1CC2(CCCC2)CC(=O)N1CCCCN1CCN(c2ncccn2)CC1` as the molecule, how does the Potency read?
A: 43.6 µM (active) and inactive

Q: Which Potency does the source give for `O=C(O)c1cn(-c2ccc(F)cc2)c2cc(N3CCNCC3)c(F)cc2c1=O` here?
A: inactive

Q: For `[Cl][In]([Cl])[Cl]`, which Potency is on record?
A: inactive

Q: Which Potency does the source give for `Oc1ccc(Cl)cc1Cc1cc(Cl)ccc1O` here?
A: 22.3 µM (active)

Q: Which Potency does the source give for `CCN(CC)C(=S)SSC(=S)N(CC)CC` here?
A: 89.1 nM (active) and 13.4 µM (active)

Q: With `OCCN1CCNCC1` as the molecule, how does the Potency read?
A: 15.8 µM (active)

Q: For `CCc1cc(C(C)(C)C)c(O)c(C(C)(C)C)c1`, which Potency is on record?
A: inactive

Q: Which Potency does the source give for `CC[C@H]1CN2CCc3cc(OC)c(OC)cc3[C@@H]2C[C@@H]1C[C@H]1NCCc2cc(OC)c(OC)cc21` here?
A: 24.6 nM (active) and 75.6 nM (active)

Q: Which Potency does the source give for `CN(C)c1ccc2nc3ccc(=[N+](C)C)cc-3sc2c1` here?
A: 2.97 µM (active) and 3.09 µM (active) and 2.68 µM (active)

Q: With `CCCNC(C)C(=O)Nc1ccccc1C` (stereo not given) as the molecule, how does the Potency read?
A: inactive

Q: Which Potency does the source give for `CC(C)(C)NCC(O)COc1ccccc1OCC1CCCO1` (stereo not given) here?
A: inactive

Q: For `CCCCCCCCCCCC[N+](C)(C)C`, which Potency is on record?
A: inactive

Q: Which Potency does the source give for `O=C(O)c1cc(Cl)cc(Cl)c1` here?
A: inactive

Q: For `Nc1cc(Cl)c(-c2cc(Cl)c(N)cc2Cl)cc1Cl`, which Potency is on record?
A: 24.5 µM (active)

Q: With `c1ccc2cc3c(ccc4ccccc43)cc2c1` as the molecule, how does the Potency read?
A: inactive

Q: Which Potency does the source give for `Nc1nc(=S)c2[nH]cnc2[nH]1` here?
A: inactive

Q: Which Potency does the source give for `CC(C(O)c1ccc(O)cc1)N1CCC(Cc2ccccc2)CC1` (stereo not given) here?
A: inactive

Q: For `CNC1(C)C2CCC(C2)C1(C)C` (stereo not given), which Potency is on record?
A: inactive

Q: With `CC[C@@H](N)CO` as the molecule, how does the Potency read?
A: inactive

Q: With `NCCCCCC(=O)O` as the molecule, how does the Potency read?
A: inactive

Q: For `c1cc(C(c2ccc(OCC3CO3)cc2)C(c2ccc(OCC3CO3)cc2)c2ccc(OCC3CO3)cc2)ccc1OCC1CO1` (stereo not given), which Potency is on record?
A: inactive

Q: Which Potency does the source give for `NC(=Nc1ccccc1)Nc1ccccc1` here?
A: inactive

Q: With `C[N+]1([O-])CCOCC1` as the molecule, how does the Potency read?
A: inactive

Q: Which Potency does the source give for `CCn1c2ccccc2c2cc(N)ccc21` here?
A: inactive
